Assay [1] is described as follows: antimalarial activity against Dd2 strain (AID 2302;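 active = growth inhibition above 50% at the single 2 µM test dose, taken to imply half-maximal potency below 2 µM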;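 also: 0% = DMSO untreated growth and 100% = chloroquine plus artemisinin killed control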). Conditions: P. falciparum Dd2 in RBCs, LDH growth readout, 72 h; at 2 µM; stronger effect = higher value.
Assay [2] can be described thus: human hepatoma cell viability loss – ATP luminescence, cytotoxicity control for P. falciparum antimalarial project, primary screen (AID 2303;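 active = inhibition above 50%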;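 also: 0% = DMSO wells and 100% = digitonin-killed cells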). Conditions: HepG2 viability, 24-48 h, at 10 µM, stronger effect = higher value.
Assay [3] deals with L-lactate dehydrogenase (Plasmodium falciparum (isolate CDC / Honduras)) (UniProt Q27743). The assay can be described thus: PfLDH activity inhibition – cell lysate, 3D7 strain, counter-screen for P. falciparum growth inhibition project (AID 2304).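 Also: 0% = vehicle and 100% = reference inhibitor.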 Conditions: P. falciparum 3D7 crude extract, LDH APAD/NBT absorbance; at 2 µM; stronger effect = higher value.
The nature of assay [4]: inhibition of 3D7 malaria parasite growth – strain 3D7 (AID 2306).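 Also: 0% = DMSO wells and 100% = chloroquine plus artemisinin control wells.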 Conditions: P. falciparum 3D7 erythrocytic growth, LDH absorbance, 72 h; at 2 µM; stronger effect = higher value.
Assay [5] addresses Calcium-dependent protein kinase 1 (Plasmodium falciparum (isolate 3D7)) (UniProt P62344). The assay can be described thus: PfCDPK1 kinase inhibitors, biochemical, TCAMS library (AID 1159585; cut-off not given, nearly all actives have IC50 up to about 0.98 µM;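 also: inhibitors leave more ATP so luminescence rises with inhibition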). Conditions: recombinant PfCDPK1, Kinase-Glo ATP depletion luminescence. In general terms: Kinase-Glo reads ATP consumption through a luciferase reaction.
Assay [6] deals with Plasmodium falciparum protein kinase 6 (PK6, PF3D7_1337100) (UniProt Q8IDW1). The assay can be described thus: PfPK6 kinase inhibitors, biochemical, TCAMS library (AID 1159586). Conditions: recombinant PfPK6, Kinase-Glo ATP depletion luminescence.
For assay [7], the target named is Protein kinase 7 (PK7), Plasmodium falciparum 3D7 (PF3D7_0213400) (UniProt Q7YTF7). Description: inhibition of Plasmodium PK7 catalytic activity – biochemical, TCAMS antimalarial set, Kinase-Glo luminescence (AID 1159587). Conditions: recombinant PfPK7, Kinase-Glo ATP depletion luminescence.
In assay [8] the target is Calcium-dependent protein kinase 4 (Plasmodium falciparum (isolate 3D7)) (UniProt Q8IBS5). The assay can be described thus: PfCDPK4 kinase inhibitors, biochemical, TCAMS library (AID 1159588; cut-off not given, nearly all actives have IC50 up to about 0.91 µM). Conditions: recombinant PfCDPK4, Kinase-Glo ATP depletion luminescence.

Molecules are shown by their SMILES. Values without a mark were called inactive. For some of these results: Measured potencies and affinities stand elsewhere. Active and inactive are the calls of the source. Unless noted, no rule for the calls is given here.

By inhibition is commonly meant the relative decrease from the control value, in per cent.

Sequence of Calcium-dependent protein kinase 4 (Plasmodium falciparum (isolate 3D7)) (Q8IBS5 whole entry, looked up): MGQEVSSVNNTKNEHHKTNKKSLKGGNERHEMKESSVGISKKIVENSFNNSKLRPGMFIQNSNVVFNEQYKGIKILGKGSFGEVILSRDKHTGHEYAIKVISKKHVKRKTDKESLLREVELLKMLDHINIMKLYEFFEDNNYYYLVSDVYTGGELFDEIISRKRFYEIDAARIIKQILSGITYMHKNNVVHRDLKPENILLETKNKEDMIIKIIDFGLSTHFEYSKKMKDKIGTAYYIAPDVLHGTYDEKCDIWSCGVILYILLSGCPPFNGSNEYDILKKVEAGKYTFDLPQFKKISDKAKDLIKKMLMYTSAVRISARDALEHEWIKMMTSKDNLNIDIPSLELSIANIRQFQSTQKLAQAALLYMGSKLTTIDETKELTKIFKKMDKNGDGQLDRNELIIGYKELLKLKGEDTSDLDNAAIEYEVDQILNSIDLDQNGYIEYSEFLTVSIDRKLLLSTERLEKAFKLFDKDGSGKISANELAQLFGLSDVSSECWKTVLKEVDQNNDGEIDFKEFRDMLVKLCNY
Sequence of L-lactate dehydrogenase (Plasmodium falciparum (isolate CDC / Honduras)) (Q27743 whole entry, looked up): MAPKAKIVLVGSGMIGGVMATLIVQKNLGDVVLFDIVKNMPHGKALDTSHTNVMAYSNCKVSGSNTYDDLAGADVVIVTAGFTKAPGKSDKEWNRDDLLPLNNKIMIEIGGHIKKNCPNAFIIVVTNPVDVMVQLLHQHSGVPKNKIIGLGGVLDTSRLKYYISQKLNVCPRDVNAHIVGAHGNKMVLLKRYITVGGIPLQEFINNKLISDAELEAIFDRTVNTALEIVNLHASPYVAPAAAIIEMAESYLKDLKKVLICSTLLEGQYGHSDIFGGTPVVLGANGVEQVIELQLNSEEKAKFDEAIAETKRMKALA
Sequence of Plasmodium falciparum protein kinase 6 (PK6, PF3D7_1337100) (Q8IDW1 1-305): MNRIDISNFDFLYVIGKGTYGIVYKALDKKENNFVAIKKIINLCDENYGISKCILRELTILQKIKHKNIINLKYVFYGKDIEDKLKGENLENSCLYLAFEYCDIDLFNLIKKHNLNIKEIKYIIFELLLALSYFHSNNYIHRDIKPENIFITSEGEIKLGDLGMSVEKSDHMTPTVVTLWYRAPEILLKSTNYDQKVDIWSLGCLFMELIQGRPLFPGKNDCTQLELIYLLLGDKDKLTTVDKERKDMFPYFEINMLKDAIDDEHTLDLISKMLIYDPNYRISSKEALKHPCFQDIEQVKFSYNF
Sequence of Calcium-dependent protein kinase 1 (Plasmodium falciparum (isolate 3D7)) (P62344 whole entry, looked up): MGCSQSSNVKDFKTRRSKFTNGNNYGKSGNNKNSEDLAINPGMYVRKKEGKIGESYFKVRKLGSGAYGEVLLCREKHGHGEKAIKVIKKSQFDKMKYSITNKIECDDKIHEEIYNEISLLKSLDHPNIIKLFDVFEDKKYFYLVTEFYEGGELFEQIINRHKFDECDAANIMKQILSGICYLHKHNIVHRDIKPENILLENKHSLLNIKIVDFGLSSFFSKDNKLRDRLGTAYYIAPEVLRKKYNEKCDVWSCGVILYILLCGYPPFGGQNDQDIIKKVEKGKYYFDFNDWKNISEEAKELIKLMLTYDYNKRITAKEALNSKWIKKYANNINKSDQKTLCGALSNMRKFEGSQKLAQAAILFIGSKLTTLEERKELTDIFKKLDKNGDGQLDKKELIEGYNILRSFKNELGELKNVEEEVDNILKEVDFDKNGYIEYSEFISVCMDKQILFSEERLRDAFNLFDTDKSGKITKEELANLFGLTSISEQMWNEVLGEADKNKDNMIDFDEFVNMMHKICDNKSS
Sequence of Protein kinase 7 (PK7), Plasmodium falciparum 3D7 (PF3D7_0213400) (Q7YTF7 1-343): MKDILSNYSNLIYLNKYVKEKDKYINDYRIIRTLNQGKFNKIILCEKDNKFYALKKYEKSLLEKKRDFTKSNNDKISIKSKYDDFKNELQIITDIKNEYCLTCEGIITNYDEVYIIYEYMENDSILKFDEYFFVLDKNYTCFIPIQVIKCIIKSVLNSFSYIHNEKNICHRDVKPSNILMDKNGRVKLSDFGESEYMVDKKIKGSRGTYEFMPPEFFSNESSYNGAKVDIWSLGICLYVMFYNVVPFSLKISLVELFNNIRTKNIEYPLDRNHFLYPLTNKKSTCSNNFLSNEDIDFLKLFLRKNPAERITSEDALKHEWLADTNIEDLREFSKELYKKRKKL

Consider `CN(CC(=O)Nc1ccc(F)c(F)c1F)c1ncnc2sc(-c3ccccc3)cc12`, for which the growth inhibition was 34% in assay [1] and 95% (active) in assay [4]. For the same compound, the inhibition in assay [2] was 0%; in assay [3], 2%. The result in assay [5], in assay [6], in assay [7] and in assay [8] was inactive.

Take `COc1ccc(-c2ccc(NC(=O)c3ccc(C#N)cc3)cc2)cc1CN(C)CCN(C)C`: the results for the growth inhibition in assay [1] and in assay [4] were 58% (active) and 96% (active), respectively. Also, the figures for the inhibition in assay [2] and in assay [3] were 28% and 2%, respectively. For the same compound, the outcome in assay [5], in assay [6], in assay [7] and in assay [8] was inactive.

In the case of `COc1cccc(OC)c1-c1ccccc1NC(=O)N1CCCc2cc(C)ccc21`, the values for the growth inhibition in assay [1] and in assay [4] were 84% (active) and 82% (active), respectively. The inhibition was 51% (active) in assay [2] and 5% in assay [3]. In addition, the result in assay [5], in assay [6], in assay [7] and in assay [8] was inactive.

As for `CN1CCCc2ccc(NC(=O)c3ccc(-c4cc(C(F)(F)F)nn4C)s3)cc2C1`, the growth inhibition in assay [1] is 34%; in assay [4] it was 88% (active). The inhibition is 16% in assay [2] and -1% in assay [3]. Besides, the outcome in assay [5], in assay [6], in assay [7] and in assay [8] was inactive.

On to `Cc1cc(N[C@@H](Cc2ccccc2)C(=O)NCCc2ccccc2)nc(NCCOc2ccccc2)n1`, for which the values for the growth inhibition in assay [1] and in assay [4] were 14% and 95% (active), respectively. Further, the figures for the inhibition in assay [2] and in assay [3] were 10% and -3%, respectively. The result in assay [5], in assay [6], in assay [7] and in assay [8] was inactive.

For `COc1ccc(C(=O)Nc2cc(Br)c3c(c2)CNCC3)cc1Br`, the values for the growth inhibition in assay [1] and in assay [4] were 8% and 97% (active), respectively. In addition, the inhibition in assay [2] is 25%; in assay [3], 7%. Moreover, the result in assay [5], in assay [6], in assay [7] and in assay [8] was inactive.

Take `COC(=O)c1cccc(CN(CCC(O)(C(F)(F)F)C(F)(F)F)C(=O)CC2CCCC2)c1`: the growth inhibition in assay [1] is 53% (active); in assay [4] it was 98% (active). Moreover, the inhibition in assay [2] is -1%; in assay [3], 0%. The outcome in assay [5], in assay [6], in assay [7] and in assay [8] was inactive.

With `CC(Cc1ccc(C(=O)Nc2ccc(CC(C)NCCc3cccc(Cl)c3)cc2)cc1)NCCc1ccc(C(F)(F)F)cc1` (stereo not given), the growth inhibition in assay [1] was 88% (active); in assay [4] it was 101% (active). In addition, the inhibition in assay [2] is 98% (active); in assay [3], -4%. Besides, the outcome in assay [5], in assay [6], in assay [7] and in assay [8] was inactive.

In the case of `Cn1cncc1CNCc1ccc(-c2cccc(-c3nc4ccccc4[nH]3)c2)cc1`, the growth inhibition was 92% (active) in assay [1] and 101% (active) in assay [4]. In addition, the inhibition in assay [2] is 19%; in assay [3] it was -1%. Further, the result in assay [5], in assay [6], in assay [7] and in assay [8] was inactive.

With `Nc1oc2c(CN3CCCCCC3)c(O)ccc2c(=O)c1-c1nc2ccccc2s1`, the growth inhibition was 99% (active) in assay [1] and 100% (active) in assay [4]. Moreover, the inhibition was 12% in assay [2] and 4% in assay [3]. The outcome in assay [5], in assay [6], in assay [7] and in assay [8] was inactive.

`CC(C)CCN1CCCN(Cc2cccc(NC(=O)c3ccc(Cl)c(Cl)c3)c2)CC1`: the values for the growth inhibition in assay [1] and in assay [4] were 13% and 92% (active), respectively. The inhibition in assay [2] is 35%; in assay [3], -1%. Besides, the outcome in assay [5], in assay [6], in assay [7] and in assay [8] was inactive.

Consider `COc1ccc(CNCc2ccc(-c3ccc(-c4nc5ccc(C(F)(F)F)cc5[nH]4)cc3)cc2)cc1`, for which the growth inhibition was 99% (active) in assay [1] and 102% (active) in assay [4]. The inhibition in assay [2] was 75% (active); in assay [3], 7%. Further, the result in assay [5], in assay [6], in assay [7] and in assay [8] was inactive.

As for `Cc1cc(NC(=O)Nc2ccc3nccc(N4CCN(C)CC4)c3c2)ccc1Br`, the figures for the growth inhibition in assay [1] and in assay [4] were 100% (active) and 101% (active), respectively. In addition, the inhibition in assay [2] was 31%; in assay [3] it was -2%. Besides, the outcome in assay [5], in assay [6], in assay [7] and in assay [8] was inactive.

With `CC(C)NCc1ccc(-c2cccc(NC(=O)c3ccc(F)cc3)c2)cc1`, the figures for the growth inhibition in assay [1] and in assay [4] were 7% and 91% (active), respectively. Besides, the inhibition was 28% in assay [2] and 6% in assay [3]. The result in assay [5], in assay [6], in assay [7] and in assay [8] was inactive.

On to `O=C(Nc1cccc(CN2CCCN(Cc3ccccc3)CC2)c1)c1ccc(-c2ccccc2)cc1`, for which the figures for the growth inhibition in assay [1] and in assay [4] were 8% and 85% (active), respectively. Also, the values for the inhibition in assay [2] and in assay [3] were 45% and -1%, respectively. The outcome in assay [5], in assay [6], in assay [7] and in assay [8] was inactive.

Take `COc1cc2ccccc2cc1CCNCCCCNCCc1cc2ccccc2cc1OC`: the growth inhibition in assay [1] was 38%; in assay [4], 99% (active). The inhibition in assay [2] is 100% (active); in assay [3], 2%. The outcome in assay [5], in assay [6], in assay [7] and in assay [8] was inactive.

`C[C@@H]1CN(c2cnn(C/C=C/c3ccc(NC(=O)c4ccc([N+](=O)[O-])cc4)cc3)c(=O)c2Cl)C[C@H](C)N1`: the results for the growth inhibition in assay [1] and in assay [4] were 38% and 96% (active), respectively. In addition, the inhibition in assay [2] was 22%; in assay [3], -3%. Besides, the result in assay [5], in assay [6], in assay [7] and in assay [8] was inactive.

Take `O=C(Nc1ccc2c(c1)CCCN2S(=O)(=O)c1cccs1)c1cc([N+](=O)[O-])ccc1Cl`: the growth inhibition in assay [1] was 95% (active); in assay [4] it was 93% (active). The inhibition in assay [2] was 29%; in assay [3] it was 3%. For the same compound, the result in assay [5], in assay [6], in assay [7] and in assay [8] was inactive.

As to `O=[N+]([O-])c1cccc(CNC2CCN(Cc3ccc(C(F)(F)F)cc3)CC2)c1`, the growth inhibition in assay [1] is 28%; in assay [4], 99% (active). Moreover, the inhibition was 0% in assay [2] and 1% in assay [3]. For the same compound, the outcome in assay [5], in assay [6], in assay [7] and in assay [8] was inactive.

As for `Cc1nnc2c(N(C(=O)NCCc3ccccc3)C(=O)NCCc3ccccc3)cc3cc(Cl)ccc3n12`, the growth inhibition is 34% in assay [1] and 91% (active) in assay [4]. Besides, the values for the inhibition in assay [2] and in assay [3] were 0% and -5%, respectively. Also, the outcome in assay [5], in assay [6], in assay [7] and in assay [8] was inactive.

The values are drawn from PubChem BioAssay.
